# Screening data as filed in PubChem.
# Compounds with a hit are over-represented: about 8.8% of the library has one in this group of screens.
# HTT aggregate = reduces HttQ103-GFP aggregates in PC12 cells | AID 1688 | 220,000 tested, 1.1% active | Potency, µM (doses to about 46.1 µM), without a hit: at the highest dose activity change, negative = inhibition, actives largely listed as inhibitors | PC12 HttQ103-GFP aggregates, Acumen cytometry, 40 h; active = well fitted curve in the direction sought with a large enough effect; inconclusive = small, poorly fitted or top-dose-only effect, or another doubt; inactive = no such curve, though single readings can be large; an effect the other way counts as inactive or inconclusive; also: % is scaled to controls: 0 for no effect and ±100 for the full control effect; nearly all actives have a fitted effect of over 60% in size
#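 PC12/HTTQ103-GFP, ecdysone-inducible; teb 100 nM; cpd qHTS titration; GFP aggregates read on laser cytometer, Ex 488/Em 500-530 nm.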
# ALDH1A1 block = blocks purified human ALDH1A1 activity; 220,000 tested, 7.3% active; Purified ALDH1A1, NADH fluorescence, propionaldehyde substrate; Potency, µM (top dose mostly 75.3 µM), for inactives: at the top dose activity, negative = inhibition, most hits filed as inhibitors; P00352;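 also: plate controls were no enzyme wells and a reference inhibitor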
# Target sequence (P00352 whole entry, looked up): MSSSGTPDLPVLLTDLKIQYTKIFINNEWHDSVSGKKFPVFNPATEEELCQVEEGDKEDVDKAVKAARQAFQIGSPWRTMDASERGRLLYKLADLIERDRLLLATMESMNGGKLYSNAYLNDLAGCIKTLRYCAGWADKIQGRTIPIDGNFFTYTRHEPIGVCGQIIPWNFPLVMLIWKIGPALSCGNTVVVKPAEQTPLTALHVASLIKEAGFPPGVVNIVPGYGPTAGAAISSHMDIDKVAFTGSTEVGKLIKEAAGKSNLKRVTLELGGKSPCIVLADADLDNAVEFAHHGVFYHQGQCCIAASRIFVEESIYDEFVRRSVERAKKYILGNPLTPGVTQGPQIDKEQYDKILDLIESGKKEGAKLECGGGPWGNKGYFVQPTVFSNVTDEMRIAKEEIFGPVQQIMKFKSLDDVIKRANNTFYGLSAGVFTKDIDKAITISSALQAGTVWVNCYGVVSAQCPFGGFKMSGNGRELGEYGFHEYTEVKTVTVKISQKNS
# HPGD block = inhibitors of human 15-hydroxyprostaglandin dehydrogenase (HPGD) | purified HPGD, NADH fluorescence kinetic, PGE2 substrate | 150,000 tested, 4.3% active | Potency, µM, for inactives: at the top dose activity change, negative = inhibition, most hits filed as inhibitors | P15428; also: % is scaled to controls: 0 for no effect and ±100 for the full control effect
# Target sequence (P15428 whole entry, looked up): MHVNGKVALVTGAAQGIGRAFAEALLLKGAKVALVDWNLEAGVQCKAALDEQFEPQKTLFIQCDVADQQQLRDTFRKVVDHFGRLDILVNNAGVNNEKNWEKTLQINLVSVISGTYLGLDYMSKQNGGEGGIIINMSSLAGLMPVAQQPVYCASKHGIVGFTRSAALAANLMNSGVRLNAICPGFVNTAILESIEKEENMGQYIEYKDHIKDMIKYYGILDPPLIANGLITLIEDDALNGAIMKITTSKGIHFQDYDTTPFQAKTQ
#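 20 nM HPGD preincubated 15 min at room temperature with compound in 50 mM Tris-HCl pH 8, 0.01% Tween 20. Started with 1 mM NAD+ and 30 uM prostaglandin E2; NADH fluorescence (360/450 nm) read 5 times over 30-s intervals, last minus first.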
# HTT ATP protect = protects HTT-Q103 PC12 cells, measured by ATP | PC12 HTT-Q103 induced, cytoprotection, ATP luminescence, 40 h | Potency, µM (highest dose often 56.4 µM), inactives show cytoprotection (ATP increase), hits mostly activators | 230,000 tested, 0.14% active; active = well fitted curve in the direction sought with a large enough effect; inconclusive = small, poorly fitted or top-dose-only effect, or another doubt; inactive = no such curve, though single readings can be large; an effect the other way counts as inactive or inconclusive; also: % of control where 0% means no effect; nearly all actives have a fitted effect of over 45% in size
#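 PC12 cells stably carrying ecdysone-inducible Htt exon 1 (Q103)–GFP were induced with 100 nM tebufenozide (final) alongside library compounds in a dose series. Cytoprotection was scored as retained ATP by ATPlite luminescence.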
# Lamin A splicing = modulators of lamin A splicing. HeLa LMNA splicing GFP/RFP minigene ratio, 48 h. Potency, µM (series often up to 46.1 µM), for the others: at the highest dose ratio change, negative = inhibition, hits mostly inhibitors. 200,000 tested, 0.01% active; active = well fitted inhibition curve with a large enough effect in the signal ratio, with a control signal flat, not every such curve was filed as active; inconclusive = small, poorly fitted or top-dose-only effect, or effect the other way, or a change in a side signal; the % refers to the signal ratio; also: % is scaled to controls: 0 for no effect and ±100 for the full control effect
#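 S3 HeLa cells stably expressing lamin A-EGFP splicing minigene plus DsRed2, 600 cells/well, 48 h compound exposure at 37C. Laser-scanning cytometry; analysed as GFP (500-530 nm)/RFP (575-640 nm) total intensity ratio; 0.5% DMSO vehicle.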
# * = called active by the depositor; ? = inconclusive; / = no result given; [ ] = another dose, or the depositor's remark. Unless noted, calls follow the shape of the dose curve; as a rule, active = well fitted inhibition curve with a large enough effect (not every such curve was filed as active); inconclusive = small, poorly fitted or top-dose-only effect, or another doubt; inactive = no such curve, though single readings can be large or run the other way. Potency is read from the fitted curve at half-maximal effect.
SMILES,HTT aggregate,ALDH1A1 block,HPGD block,HTT ATP protect,Lamin A splicing
Fc1ccc(-c2noc3ncnc(NCCc4ccccc4)c23)cc1,/,/,/,/,4%[46 µM]
CCOC(=O)NC(=O)CSc1nnc(C2CC2)n1Cc1ccco1,9%,4%,/,21%[10 µM],5%[46 µM]
Cn1c(-c2sccc2OCc2ccccc2)n[nH]c1=S,-2%,?,?,-2%,1%
Cc1ccc(C(=O)NC(=S)Nc2ccc(S(=O)(=O)N(C)c3ccccc3)cc2)cc1,-5%,11µM*,-7%,-15%,6%
Cc1cc(C)n(CCc2nc3c4ccccc4nc(SCc4ccc(F)cc4)n3n2)n1,/,/,/,/,-5%[46 µM]
O=C(COC(=O)c1cc([N+](=O)[O-])ccc1NCCO)NCc1cccs1,-23%,?,/,-22%[10 µM],8%[46 µM]
CN(C)c1ccc(/C=N/N=C/c2ccccc2O)cc1,-5%,13µM*,-7%,2%[10 µM],-6%
O=C1C2C3C=CC(CC3)C2C(=O)N1/N=C/c1ccc(O)cc1 (stereo unspecified),0%,?,28µM*,-56%,8%
COc1ccc(CCNC(=O)c2ccc(-c3ccc([N+](=O)[O-])cc3)o2)cc1OC,-3%,10µM*,-8%,-5%[1.9 µM],?
O=S(=O)(c1ccc2c(c1)OCCO2)N1CCC(n2nnc3cc(C(F)(F)F)ccc32)CC1,10µM*,1%,-10%,-14%[10 µM],?
O=[N+]([O-])c1ccc(C(c2sc3nc(-c4ccco4)nn3c2O)N2CCN(c3cccc(Cl)c3)CC2)cc1 (stereo unspecified),/,/,/,/,11%[46 µM]
CCOC(=O)CCNC(=O)N1CCN(S(=O)(=O)c2ccc3c(ccn3C)c2)CC1,/,/,/,/,12%[46 µM]
COc1ccc2ccccc2c1C(=O)/C=C\c1ccoc1,?,20µM*,?,/,?
CCOC(=O)N/N=C1/C[C@@H](O)[C@@H](O)[C@@H]2[C@@H]3C(=O)N(Cc4ccc5c(c4)OCO5)C(=O)[C@H]3CC[C@@H]12,/,4%[13.5 µM],/,4%[10 µM],/
COc1ccc(C(C#N)N2CCC(c3ccccc3)=N2)cc1OC (stereo unspecified),40%[9.22 µM],2.2µM*,/,26%[10 µM],?
Cc1cc(OCCN2CCCC2)ccc1[N+](=O)[O-],-8%,4%,-7%,26%[0.074 µM],6%
CNCc1ccccc1Sc1cc(O)ccc1O,2%,0.79µM*,8.9µM*,-5%[10 µM],-14%
Cc1ccc(CN2CCN(CCCc3ccccc3)CC2CCO)cc1 (stereo unspecified),6%,28µM*,/,-44%,-23%[46 µM]
O=C(CNS(=O)(=O)c1ccccc1)OCC(=O)c1ccc([N+](=O)[O-])cc1,2%,1.1µM*,-4%,-15%[10 µM],-12%
Cc1[nH]c(C)c2c(=O)n(Cc3ccc(Cl)cc3)ncc12,9%[9.22 µM],1%,/,22%[10 µM],/
O=C(C1=C(O)C(=O)N(Cc2ccco2)C1c1cccs1)c1cccs1 (stereo unspecified),26%,?,-9%,17%[0.074 µM],-5%
COc1cccc(NC(=O)C2CCN(S(C)(=O)=O)CC2)c1,-19%,18%,-4%,10%[0.074 µM],2%
CC(=O)Nc1ccc(NC(=O)CSc2ccc(C)cc2)cc1,-1%,2%,-9%,9%,-1%
N#Cc1c(/N=C/N2CCOCC2)sc2c1CCCCC2,-15%,14µM*,-19%,-11%,2%
c1ccc(CCc2nn3c(-c4ccncc4)nnc3s2)cc1,1.1µM*,10µM*,5µM*,10%[10 µM],-4%
SMILES,HTT aggregate,ALDH1A1 block,HPGD block,HTT ATP protect,Lamin A splicing
CC1(C(=O)O)COC(c2ccc([N+](=O)[O-])cc2)OC1 (stereo unspecified),-1%,-1%,-6%,10%,-6%
O=C(O)CCN1Cc2ccccc2C1=O,-4%,-10%,-1%,23%[10 µM],4%
Cn1cc(S(=O)(=O)N2CCCCCC2)cc1C(=O)NCc1ccc(F)cc1,/,/,/,/,4%[46 µM]
Cc1ccc(CN2C(=O)C3(c4ccccc42)N(c2cccc(F)c2)C(=O)CS3(=O)=O)cc1 (stereo unspecified),/,/,/,/,-20%[46 µM]
Cc1ccccc1C(=O)NC(=S)Nc1ccc(S(=O)(=O)N2CCOCC2)cc1,9%,?,-8%,-11%[10 µM],-9%
c1coc(-c2nc3c([nH]2)CCc2nonc2-3)c1,12%,2.8µM*,?,7%,2%
c1ccc(-c2nnc(-c3ccccn3)nc2NC2CCCCC2)cc1,3.5µM*,4%,-5%,-38%[10 µM],?
CC1=NN(c2ccc(Cl)cc2)C(=O)C1C(c1cccc(O)c1)c1c(C)[nH]n(-c2ccc(Cl)cc2)c1=O (stereo unspecified),13µM*,4µM*,25µM*,33%[10 µM],?
CC(=O)N1CCC2(CC1)CN(C(c1ccccc1)c1ccccc1)C2,/,0%,-6%,2%,/
COc1ccc2[nH]c(C)c(CCN(Cc3cccs3)C(=S)Nc3ccc(F)cc3)c2c1,?,18µM*,-17%,2%[10 µM],?
COc1cc(OC)c(NC(=O)CCS(=O)(=O)c2ccc3c(c2)oc(=O)n3C)cc1Cl,/,/,/,/,-1%[46 µM]
CCNc1ccc(S(=O)(=O)N(C)C)cc1NCC(=O)Nc1ccccc1Br,9%,25µM*,/,-9%,1%[46 µM]
CC1CCCC/C1=N\NC(=S)NCCc1ccccc1 (stereo unspecified),?,14µM*,/,?,/
CN(C)S(=O)(=O)c1cc(NC(=O)CN2CCN(c3ccccc3F)CC2)ccc1Cl,-20%,?,/,2%,/
Cc1nc(-c2cccc(NS(=O)(=O)c3ccccc3)c2)cs1,?,14µM*,14µM*,15%,-1%
CN[C@@H]1[C@H](O[C@@H]2O[C@H](C)[C@@](O)(CO)[C@H]2O[C@H]2[C@H](O)[C@H](O)[C@H](N=C(N)N)[C@@H](O)[C@@H]2N=C(N)N)O[C@@H](CO)[C@H](O)[C@H]1O,/,10µM*,0%,-48%,/
O=C(CSc1ncn(-c2ccccc2)n1)Nc1nc2c(s1)CCCC2,12%,28µM*,?,1%,0%
Cc1cc(C(F)F)n2ncc(C(=O)N3CCc4ccccc4C3)c2n1,0%,?,22µM*,-20%,-8%
COc1ccc(C(=O)NCc2ccccc2OC)cc1,-4%,-1%,-16%,-4%[10 µM],-12%
CN1CCN(C(=O)C2CCCCC2)CC1,5%,/,/,?,/
CCOc1ccc(NC(=O)CSC2=Nc3ccccc3C3=NC(Cc4ccccc4)C(=O)N23)cc1 (stereo unspecified),/,/,/,/,13%[46 µM]
CCc1ccc(S(=O)(=O)c2cn(Cc3ccccc3)c3cc(N4CCCC4)c(F)cc3c2=O)cc1,/,/,/,/,-1%[46 µM]
CC(C)c1ccc(OCC(=O)NCC(c2ccc(Cl)cc2)N2CCOCC2)cc1 (stereo unspecified),/,/,/,/,1%[46 µM]
CCn1c(CNC(=O)COc2ccc(C(C)C)cc2)nnc1SCC(=O)Nc1cc(F)ccc1C,2%,2%,-6%,-15%,30%
COc1ccc(-c2cc(C(=O)O)no2)cc1,6%[9.22 µM],0.45µM*,14µM*,-20%,13%[46 µM]
SMILES,HTT aggregate,ALDH1A1 block,HPGD block,HTT ATP protect,Lamin A splicing
CN(C)C(CNC(=O)c1ccc(NC(=O)CC#N)cc1)c1ccccc1 (stereo unspecified),-3%,-9%,/,-44%,-18%[9.22 µM]
C/C(=C\C(=S)Nc1ccccc1)Nc1ccccc1,25%,5%,16µM*,43%[10 µM],5%
CCC(=O)Nc1nc(C)c(C(=O)N2CCCCC2)s1,-8%,?,8.9µM*,6%,-2%
O=C(c1ccco1)N1CCN(c2nc3ccsc3c(=O)s2)CC1,?,13µM*,?,11%,-2%
O=C(NCCCCNC(=O)c1ccco1)c1ccco1,17%,2%,-6%,14%[10 µM],1%
O=[N+]([O-])c1ccccc1/C=N/Nc1nnc(-c2ccccc2)c(-c2ccccc2)n1,-7%,0.28µM*,0%,17%[10 µM],-6%
Nc1nc2n(n1)C1(CCCCC1)C1=C(CCCC1)N2,17%,?,-1%,20%,-6%
O=C(COC(=O)C12CC3CC(CC(C3)C1)C2)Nc1ccc([N+](=O)[O-])cc1Br,-9%,-8%,-17%,3%[10 µM],1%
